Compound activity: PubChem, National Center for Advancing Translational Sciences (NCATS)
In the library only some 21% were active in any assay of this set; here they are far more common.
HCV inhibitor: qHTS Assay for Inhibitors of Hepatitis C Virus (HCV). Huh7.5.1 HCVcc-Cre infection, luciferase reporter, 44 h. Potency, µM (highest dose often 41.8 µM), inactives show at the top dose activity change, negative = inhibition, most hits filed as inhibitors. 340,000 compounds, 3.4% hits. AID 651820, 2012; also: potency is read from the fitted curve at half-maximal effect; % is scaled to controls: 0 for no effect and ±100 for the full control effect
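HCVcc-Cre virus at an moi near 0.5 was added right after compound to cells cultured 4 h from seeding (1,000 cells/well). Luciferase activity was determined 44 h later, 15 min after substrate addition at RT.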
CHX counter: Cycloheximide Counterscreen for Small Molecule Inhibitors of Shiga Toxin | cell reporter, cycloheximide protein synthesis inhibition counterscreen | max response, % | 300,000 compounds, 12% hits; in the data active = max response mostly above about 13%, no sharp cut-off; inactive = mostly below about 14%; also: read at 38.3 µM for the half of the compounds with a filed dose; 0% is about no effect
Shiga toxin inh: A qHTS for Small Molecule Inhibitors of Shiga Toxin; AID 2315, 2010; 290,000 compounds, 9.2% hits; inhibition, % at 38.7 µM; Vero cells, Shiga toxin protein synthesis inhibition reporter; in the data active = inhibition mostly above about 28%, no sharp cut-off; inactive = mostly below about 43%; also: 0% is about no effect
Pf growth 96h: Primary qHTS for delayed death inhibitors of the malarial parasite plastid, 96 hour incubation; P. falciparum luciferase reporter growth, 96 h; Potency, µM (titrated, usually from 28.7 µM), for inactives: at the top dose activity change, negative = inhibition, usual class: inhibitors; 320,000 compounds, 6.9% hits; also: potency is read from the fitted curve at half-maximal effect; % is scaled to controls: 0 for no effect and ±100 for the full control effect
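P. falciparum expressing integrated firefly luciferase grown in erythrocytes (2% hematocrit, 0.05% parasitemia final) with compounds for 96 hours at 37 C, 5% CO2. Growth inhibition read as loss of luminescence after adding luciferase detection reagent.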
Pf growth 48h: Primary qHTS for delayed death inhibitors of the malarial parasite plastid, 48 hour incubation; P. falciparum luciferase growth in erythrocytes, 48 h; Potency, µM (series often up to 28.7 µM), for inactives: top-dose activity change, negative = inhibition, usual class: inhibitors; 310,000 compounds, 5.9% hits; AID 504832, 2011; also: potency is read from the fitted curve at half-maximal effect; % is scaled to controls: 0 for no effect and ±100 for the full control effect
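Parasite viability was followed by luminescence of a genomically integrated firefly luciferase. Cultures held 0.1% parasitemia at 2% hematocrit (final), incubated under 5% CO2 at 37 C.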
HCMV antiviral: qHTS Assay for inhibitors of the human cytomegalovirus (HCMV); activity change, negative = inhibition, % at 57.5 µM; 410,000 compounds, 4.5% hits; HFF cells, HCMV-luciferase reporter, 72 h; active compounds read low; in the data active = activity change below about -60%; inconclusive = no clear call, values can overlap the other calls; inactive = above about -39%; also: % is scaled to controls: 0 for no effect and ±100 for the full control effect
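After 16 h attachment at 37C, HFF cells received test compound and HCMV-luciferase (1 PFU/cell); reporter luminescence read 72 h later, data normalized against buffer-only and known inhibitor Salinomycin.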
Starred values were filed as active, the others as inactive; ? = inconclusive; · = no result shown; ! = not active in a repeat; [ ] = another dose, or the depositor's remark. Unless noted, calls follow the shape of the dose curve; as a rule, active = well fitted inhibition curve with a large enough effect; inconclusive = small, poorly fitted or top-dose-only effect, or another doubt; inactive = no such curve, though single readings can be large or run the other way.

SMILES	HCV inhibitor	CHX counter	Shiga toxin inh	Pf growth 96h	Pf growth 48h	HCMV antiviral
CCCCN1CC(COCc2ccccc2)Oc2cccc(Oc3cc(C)c(C)c(C)c3)c2S1(=O)=O (centres undefined)	-20%[8.37 µM]	·	·	·	·	-8
Cc1ccc(C(=O)Nc2ccc(NC(=O)c3ccc(C)o3)cc2)o1	9%	9	24	21%	-7%	?
CC(=O)c1cccc(NC(=O)c2ccc(CN3CCc4ccccc4C3)cc2)c1	11µM*	13*	29	?	15µM*	-5
Oc1ccc(/C=N/Nc2nccnc2Cl)cc1	16%	21*	75	1%	·	54
CCN(CC)CC(=O)NC1CCCc2c1cnn2-c1cc(F)cc(F)c1 (centres undefined)	0%	·	·	·	·	24
C[C@]1(C(=O)NCc2cc(F)cc(C(F)(F)F)c2)C=C[C@@H](Cc2ccccc2)N1C(=O)c1ccccc1	-8%[8.37 µM]	9	-10	?	?	20
CCc1ccc(CNC(=O)c2cnc3sc(N4CCOCC4)nn3c2=O)cc1	·	·	·	·	·	5
COc1ccc(C=CC(=O)c2ccc(OC)c(OC)c2O)cc1OC	-20%	·	·	·	·	19
CCCCC(c1nnnn1CC1CCCO1)N1CCN(c2nc3ccccc3s2)CC1 (centres undefined)	?	19	8	1%	13µM*	-24
Oc1ccc2ccccc2c1C=Nc1cc(C(F)(F)F)ccc1N1CCCC1	-20%	14	51*	25%	?	-5
CCC1(CC)NC(=S)NC1=S	15%	·	·	·	·	13
Cc1cccc(NC(=S)N=Nc2c(O)n(C)c3ccc(S(=O)(=O)N4CCOCC4)cc23)c1	1.6µM*!	0	-7	2.3µM*	8.3µM*	48
COc1ccc([C@H]2CC(=O)C=C(c3ccnc4ccc(Cl)cc34)C2)cc1	?	·	·	?	?	-78*
C[C@H]1[C@@H](NC(=O)NCc2ccccc2)CC[C@@]23CCCN2C(=O)CCC[C@@H]13	·	·	·	·	·	-38
CCc1ccc(N2CC(C(=O)N/N=C/c3cc([N+](=O)[O-])ccc3O)CC2=O)cc1 (centres undefined)	?	8	-8	118%	?	?
Cc1cc(C)n2c(SC(C)C(=O)NC3(C#N)CCCCC3)nnc2n1 (centres undefined)	3%	·	·	?	15%	-17
COc1cc2c(cc1NC(=O)COc1ccc(Br)c(C)c1)oc1ccccc12	·	·	·	·	·	-7
CCOc1ccc(NC(=O)C2CCC(CNc3c(N4CCC(C)CC4)c(=O)c3=O)CC2)cc1 (centres undefined)	-11%	-3	-8	2.3µM*	4.1µM*	0
CC1(C)Cc2c(sc(NC(=O)C(=O)NCCCN3CCOCC3)c2C#N)CO1	7%	4	-10	-24%	11%	-26
O=C(Cc1ccccc1Nc1c(Cl)cccc1Cl)OCO/N=[N+](\[O-])N1CCCC1	·	11	19	·	·	·
CC(Oc1ccc(F)cc1)C(=O)Nc1cc(S(=O)(=O)N2CCOCC2)ccc1N1CCCC1 (centres undefined)	0%	-2	15	?	3%	·
COc1cccc(CN(C)CC(=O)Nc2cc3oc4ccccc4c3cc2OC)c1	16µM*	5	-7	-58%	?	18
COc1ccc(C2=NS(=O)(=O)N(C)C(C(=O)N3CCN(C)CC3)=C2)cc1	18%	-3	-3	29%	25%	14
Cc1ccc(N2C(=O)c3ccccc3C2Nc2ccc(S(=O)(=O)N3CCCCC3)cc2)nc1 (centres undefined)	?	-6	-12	10%	·	11
CCCS(=O)(=O)c1nc(S(=O)(=O)c2ccc(C)cc2)c(N2CCC(O)CC2)s1	1%	-2	14	-10%	-6%	-33
SMILES	HCV inhibitor	CHX counter	Shiga toxin inh	Pf growth 96h	Pf growth 48h	HCMV antiviral
CCCCN(C)CCNC(=S)Nc1ccc2nc(N3CCN(CC)CC3)cc(C)c2c1	?	-2	8	?	2.3µM*	-4
O=C(CN1C2=NCCN2c2ccccc21)c1ccco1	-3%	-6	-14	13µM*	·	-1
Cc1cc(C)c(NC(=O)Cn2c(=O)n(Cc3ccco3)c(=O)c3ccccc32)c(C)c1	-7%	1	1	6%	13µM*	21
CC(=O)Nc1ccc(NC(=O)CN(c2ccc([N+](=O)[O-])cc2)S(=O)(=O)c2ccccc2)cc1	-20%	-2	5	2.9µM*	22%	?
CC(OC(=O)c1cccc(-n2cnnn2)c1)C(=O)NC1(C#N)CCCCC1 (centres undefined)	0%	·	·	2%	?	-11
O=C(NC(=S)NC1CCC(O)CC1)c1ccco1 (centres undefined)	25%	·	·	·	·	3
